Several values for one entry are separate records, joined by “and”; a condition that tells them apart may be missing. Equal values may be shown once. Compounds without any hit were thinned out: in the full panel of roughly 79,000, 15% have a hit. Values without a mark were called inactive. Activity calls are given as the source filed them. No stated cut-off is given here; in the data, active means growth inhibition above about 70%; inactive means the rest.

The nature of assay [1]: NCI Yeast Anticancer Drug Screen. Data for the rad50 strain (AID 155).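 Further: 0% = growth of vehicle-only cultures of the same strain.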 Particulars: S. cerevisiae rad50 strain growth inhibition; at 50.0 µM; hits give high values. In outline:
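Genetically altered yeast (DNA repair pathway); compound treatment; growth inhibition vs vehicle ctrl.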

Assay [2] in a line: NCI Yeast Anticancer Drug Screen. Data for the mec2-1 strain (AID 157). Particulars: S. cerevisiae mec2-1 strain, at 50.0 µM, hits give high values. In outline:
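Using mec2-1 yeast: add compound, measure growth, express inhibition versus vehicle-treated cultures.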

Assay [3] is described as follows: NCI Yeast Anticancer Drug Screen. Data for the sgs1 mgt1 strain (AID 161).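 Further: 0% = growth of cultures given vehicle only.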 Particulars: S. cerevisiae sgs1 mgt1 strain, at 50.0 µM, hits give high values. In outline: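 Yeast cells carrying a defined DNA-repair defect were exposed to test compounds. Growth inhibition was measured relative to vehicle-treated controls.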
Assay [4] in a line: NCI Yeast Anticancer Drug Screen. Data for the cln2 rad14 strain (AID 165).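 Further: 0% = growth equal to vehicle treated cultures.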 As to conditions: S. cerevisiae cln2 rad14 strain, at 50.0 µM, hits give high values. In outline:
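Yeast strain cln2 rad14, bearing defects in cell cycle control and DNA repair, serves as the test system; values reflect growth inhibition compared with vehicle.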

The nature of assay [5]: NCI Yeast Anticancer Drug Screen. Data for the bub3 strain (AID 167). Particulars: S. cerevisiae bub3 mutant strain, at 50.0 µM, hits give high values. In outline: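 Yeast carrying a defined mutation is treated with each compound, and growth is compared with that of vehicle-exposed cells to give inhibition.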
A short description of assay [6]: NCI Yeast Anticancer Drug Screen. Data for the mlh1 rad18 strain (AID 175). As to conditions: S. cerevisiae mlh1 rad18 strain growth inhibition; at 50.0 µM; hits give high values. In outline:
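Steps: expose repair-defective yeast to compound; measure growth; express inhibition against vehicle-treated controls.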

For `O=C1C2CCN(CC2)C1Cc1ccccc1` (configuration not stated), the growth inhibition is -10.2% and -4.55% in assay [1]; 1.95% and 2.95% in assay [2]; -8.7% and 4.4% in assay [3]; -4.3% and -0.15% in assay [4]; -18.3% and -2.8% in assay [5]; -15.4% and 2.95% in assay [6].
`O=C(O)CC(=O)O.[Ti].[c-]1[c-][c-][cH-][c-]1.[c-]1[c-][c-][cH-][c-]1`: the growth inhibition was -12.4% in assay [1]; -5.75% in assay [2]; -6.8% in assay [3]; -51.6% in assay [4]; 0.2% in assay [5]; -0.95% in assay [6].
Take `O=C(Cl)OCCOCCOC(=O)Cl`: the growth inhibition in assay [1] was -4.35%; in assay [2] it was -6.1%; in assay [3], 6.95%; in assay [4], -28.1%; in assay [5] it was -3.15%; in assay [6], -4.4%.
Take `Cc1cc(OCC2=NCCN2)c(C)c(C)c1Cl`: the growth inhibition was 44.3% in assay [1]; 26.9% in assay [2]; 36.1% in assay [3]; 51% in assay [4]; 9.2% in assay [5]; 79.3% (active) in assay [6].
Consider `CN(C)CCC(=O)c1ccccc1`, for which the growth inhibition in assay [1] is 3.05% and -40.5%; in assay [2] it was 0.7% and 11.3%; in assay [3] it was 5.85% and -7.35%; in assay [4], -0.6% and -27.6%; in assay [5] it was 4.35% and -1.8%; in assay [6], 4.4% and 10.6%.
For the molecule `O=[N+]([O-])c1ccc(C#Cc2ccc(N(CCCl)CCCl)cc2)cc1`, the growth inhibition was 1.95% in assay [1]; -8.85% in assay [2]; 7.5% in assay [3]; -65.5% in assay [4]; 9.2% in assay [5]; -3.95% in assay [6].
Turning to `O=C(O)Cc1ccc([N+](=O)[O-])cc1[N+](=O)[O-]`, the growth inhibition in assay [1] is 3.55%; in assay [2], -13.6%; in assay [3], -7.25%; in assay [4], -27.2%; in assay [5] it was 0.05%; in assay [6], -2.6%.
For the molecule `Oc1ccc(C(O)C2CCCCN2)cc1O` (configuration not stated), the growth inhibition was -10.5% in assay [1]; -20.9% in assay [2]; -0.25% in assay [3]; -17.9% in assay [4]; -16.8% in assay [5]; -0.45% in assay [6].
For `CC(=O)OC1CC(OC2C(O)CC(OC3C(O)CC(OC4CCC5(C)C(CCC6C5CCC5(C)C(C7=CC(=O)OC7)C(O)CC65O)C4)OC3C)OC2C)OC(C)C1OC1OC(CO)C(O)C(O)C1O` (configuration not stated), the growth inhibition in assay [1] is 18.1%; in assay [2], 8.8%; in assay [3], -12.8%; in assay [4], 8.1%; in assay [5], 21.8%; in assay [6], 10.8%.
Consider `CN(c1ccccc1)[N+](=O)[O-]`, for which the growth inhibition in assay [1] was -9.45%; in assay [2], -12.2%; in assay [3], -14.2%; in assay [4], -5.1%; in assay [5] it was -7.8%; in assay [6], -5.3%.
As to `O=C(Cc1ccccc1)OC1CCCC1`, the growth inhibition in assay [1] was 14.6%; in assay [2], -4.6%; in assay [3] it was -7.15%; in assay [4], -39%; in assay [5], -3.3%; in assay [6], 19%.
For the molecule `CC(=O)OC1(C)CC(C)C(=O)C(C(O)CC2CC(=O)NC(=O)C2)C1` (configuration not stated), the growth inhibition was 92.8% (active) in assay [1]; 94.3% (active) in assay [2]; 93.7% (active) in assay [3]; 92.2% (active) in assay [4]; 93.3% (active) in assay [5]; 92.3% (active) in assay [6].
Regarding `COc1cc(-c2[nH]ccc2Cl)oc1C1=C2N=C3C=C2C(C(C)C)C1CCCCCCCC3` (configuration not stated), the growth inhibition in assay [1] was 85.3% (active); in assay [2], 83.6% (active); in assay [3] it was 89% (active); in assay [4], 89.1% (active); in assay [5], 88.3% (active); in assay [6] it was 89.6% (active).
`COc1ccc(C(N)Cc2ccccc2)cc1` (configuration not stated): the growth inhibition is 10.8% in assay [1]; 3.15% in assay [2]; 10.8% in assay [3]; 9.85% in assay [4]; 3.5% in assay [5]; -2.35% in assay [6].
In the case of `O=C(Nc1ccc(Cl)cc1C(=O)c1ccccc1)c1ccc(Cl)cc1`, the growth inhibition in assay [1] is -5.95%; in assay [2], 10.1%; in assay [3], 4.25%; in assay [4] it was -2%; in assay [5] it was 25.9%; in assay [6] it was 9.55%.
`CCCCC(=O)O.[Ni]`: the growth inhibition is -11.2% in assay [1]; -2.65% in assay [2]; -9.7% in assay [3]; -32% in assay [4]; -30.9% in assay [5]; -14.1% in assay [6].
Consider `CCCCN1COC2CCCCC21` (configuration not stated), for which the growth inhibition in assay [1] is 20.6%; in assay [2], -13.2%; in assay [3] it was -43.2%; in assay [4], -12.6%; in assay [5], -44.4%; in assay [6], -32.9%.
Take `CN(CCOC(=O)c1ccc(Br)cc1)[N+](=O)[O-]`: the growth inhibition was 8.9% in assay [1]; 3.2% in assay [2]; -6.25% in assay [3]; 5.8% in assay [4]; 38.9% in assay [5]; 22.9% in assay [6].
Turning to `ClCCN(CCCl)c1ccc(N=Cc2ccccc2)cc1`, the growth inhibition in assay [1] is 24.9%; in assay [2], 17%; in assay [3], 7.35%; in assay [4], 4.3%; in assay [5] it was 19.4%; in assay [6], 44.6%.
`CC1OC(O[C@@H]2C=C3CC[C@@H]4[C@H](CC[C@]5(C)[C@@H](c6ccc(=O)oc6)CC[C@]45O)[C@@]3(C)CC2)C(O)C(O)C1O` (some centres not stated): the growth inhibition in assay [1] was 2.85%; in assay [2], -37.5%; in assay [3], -25%; in assay [4], 13.1%; in assay [5] it was -15.9%; in assay [6], 4.7%.
Take `N.N.N.N.O=S(=O)([O-])[O-].[Co+3].[OH3+].[OH3+]`: the growth inhibition in assay [1] is 2.25%; in assay [2] it was -0.6%; in assay [3] it was -22.5%; in assay [4] it was 26.1%; in assay [5] it was -4.7%; in assay [6], -0.15%.
With `CC(C)(CBr)COP1(=O)NCC(C)(C)CO1` (configuration not stated), the growth inhibition is 13.7% in assay [1]; -3.7% in assay [2]; 3.85% in assay [3]; 20.4% in assay [4]; 4.2% in assay [5]; 10.8% in assay [6].

These data come from PubChem BioAssay (NCI).
